Laboratory results published in PubChem BioAssay.
Several values for one entry are separate records, joined by “and”; a condition that tells them apart may be missing. Equal values may be shown once. Records with an inconclusive call do not appear. Activity calls are given as the source filed them. Unless noted, cut-off not given; nearly all actives show AC50 up to about 30 µM.

What was measured:
[1] = growth inhibition of DIPG glioma cells, dose response, cell-based, SU-DIPG-XIII, MIPE4.0, CellTiter-Glo, qHTS (AID 1347061; cut-off not given, nearly all actives have AC50 up to about 37 µM;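 further: cells exposed to compound for 48 hours before readout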); details: SU-DIPG-XIII viability, CellTiter-Glo ATP luminescence
[2] = growth inhibition of DIPG glioma cells, dose response, cell-based, JHH-DIPG-1, MIPE4.0, CellTiter-Glo, qHTS (AID 1347062; cut-off not given, nearly all actives have AC50 up to about 27 µM;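 on AC50: cells exposed to compound for two days before readout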); details: JHH-DIPG-1 viability, CellTiter-Glo ATP luminescence
[3] = growth inhibition of DIPG glioma cells, dose response, cell-based, SU-DIPG-IV, MIPE4.0, CellTiter-Glo, qHTS (AID 1347063); details: SU-DIPG-IV viability, CellTiter-Glo ATP luminescence;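 further: compound exposure lasted 48 hours before the viability readout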
[4] = growth inhibition of DIPG glioma cells, dose response, cell-based, SU-DIPG-XIII, MIPE5.0, CellTiter-Glo, qHTS (AID 1347064; cut-off not given, nearly all actives have AC50 up to about 23 µM;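 on AC50: cells exposed to compound for 48 hours before the viability read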); details: SU-DIPG-XIII viability, CellTiter-Glo ATP luminescence
[5] = viability loss in pontine glioma line – cell-based, SU-DIPG-XXV, MIPE5.0, CellTiter-Glo, qHTS, dose response (AID 1347065; cut-off not given, nearly all actives have AC50 up to about 26 µM;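 further: cells exposed to compound for 48 hours before ATP readout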); details: CellTiter-Glo ATP luminescence
[6] = SU-DIPG-VI glioma cell viability, MIPE4.0 library, CellTiter-Glo luminescence, qHTS (AID 1347066); details: CellTiter-Glo ATP luminescence;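 further: cells exposed to compound for 48 hours before readout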
[7] = growth inhibition of DIPG glioma cells, dose response, cell-based, SU-DIPG-XVII, MIPE5.0, CellTiter-Glo, qHTS (AID 1347060; cut-off not given, nearly all actives have AC50 up to about 26 µM); details: SU-DIPG-XVII viability, CellTiter-Glo ATP luminescence
[8] = sensitizers of A549 cells to miR-34 induction, primary screen, imaging, A549 dox-inducible miR-34, nuclei and caspase counts (AID 1347080;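 active means compounds whose cell count with miR-34 switched on is under 0.7 times the count with it off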); details: A549 miR-34 inducible, Hoechst nuclei count, 48 h
[9] = survival rescue of mitochondrial mutant cells in low glucose, primary screen, MELAS cybrids, Rieske KO mouse fibroblasts, CellTiter-Glo (AID 1508586;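 active means mean z-score across replicates of 1.96 or higher in either the MELAS or the Rieske mutant cell line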;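 further: z relative to plate mean and SD of compound and empty wells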)
[10] = SU-DIPG-XXV glioma cell viability, MIPE5.0 library, qHTS (AID 1347068; cut-off not given, nearly all actives have IC50 up to about 30 µM)
[11] = system: Hepatitis C virus NS3 helicase; test: HCV NS3 helicase inhibitors, primary screen, biochemical, fluorescence polarization, LOPAC1280 library (AID 687035; in the data active means inhibition above about 37%); details: Purified HCV NS3 helicase, Cy5-dT15 ssDNA binding fluorescence polarization; stronger effect = higher value; concentration not given here
[12] = Cy5 fluorescence quenching or enhancement artefacts, artefact control for HCV NS3 helicase inhibitor project, biochemical, LOPAC1280 (AID 687037; call rule not given here); details: Cy5-DNA-NS3h complex fluorescence interference counterscreen
[13] = JHH-DIPG-1 glioma cell viability, MIPE5.0 library, CellTiter-Glo luminescence, qHTS (AID 1347067; cut-off not given, nearly all actives have AC50 up to about 26 µM;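 further: cells exposed to compound for 48 hours before readout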); details: JHH-DIPG-1 glioma viability, CellTiter-Glo ATP luminescence
[14] = phospholipid biosynthesis inhibitors in animal cells, primary screen, cell-based, LOPAC library, screen 4 (AID 1347384; call rule not given here); details: phospholipid biosynthesis inhibition screen, at 10 µM
[15] = viability rescue of complex I mutant cybrids, primary screen, cell-based, galactose medium, ATP luminescence (AID 1645843;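 active means z-score of at least 1.8 in each of two replicates, scored against plate mean and spread of sample wells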;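 further: positive z means more ATP and so rescue of galactose-driven cybrid death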); details: complex I mutant cybrid cells, 72 h, stronger effect = higher value
[16] = liver-stage malaria parasite growth inhibition, primary screen, cell-based, HepG2, luciferase luminescence, HepG2 viability (AID 624349; in the data active means parasite load remaining mostly below about 12%, no sharp cut-off; inactive means mostly above about 10%;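 further: 100% = mean of DMSO negative control wells on the same plate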); details: P. berghei liver stage in HepG2, luciferase luminescence, concentration not given here; parasite load remaining: stronger effect = lower value; viability: measured here: HepG2 viability without parasites
[17] = target: NAD(+) hydrolase SARM1 (Homo sapiens) (UniProt Q6SZW1); test: SARM1 TIR NADase inhibitors, cell lysate, NAD-Glo luminescence (AID 1508614;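 active means compound whose remaining NAD level is above about 45 nM, limit read from the data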); details: SAM-TIR HEK293T lysate NADase, at 1 µM, stronger effect = higher value
Chain of NAD(+) hydrolase SARM1 (Homo sapiens) (Q6SZW1 whole entry, looked up, the tested form may be a part): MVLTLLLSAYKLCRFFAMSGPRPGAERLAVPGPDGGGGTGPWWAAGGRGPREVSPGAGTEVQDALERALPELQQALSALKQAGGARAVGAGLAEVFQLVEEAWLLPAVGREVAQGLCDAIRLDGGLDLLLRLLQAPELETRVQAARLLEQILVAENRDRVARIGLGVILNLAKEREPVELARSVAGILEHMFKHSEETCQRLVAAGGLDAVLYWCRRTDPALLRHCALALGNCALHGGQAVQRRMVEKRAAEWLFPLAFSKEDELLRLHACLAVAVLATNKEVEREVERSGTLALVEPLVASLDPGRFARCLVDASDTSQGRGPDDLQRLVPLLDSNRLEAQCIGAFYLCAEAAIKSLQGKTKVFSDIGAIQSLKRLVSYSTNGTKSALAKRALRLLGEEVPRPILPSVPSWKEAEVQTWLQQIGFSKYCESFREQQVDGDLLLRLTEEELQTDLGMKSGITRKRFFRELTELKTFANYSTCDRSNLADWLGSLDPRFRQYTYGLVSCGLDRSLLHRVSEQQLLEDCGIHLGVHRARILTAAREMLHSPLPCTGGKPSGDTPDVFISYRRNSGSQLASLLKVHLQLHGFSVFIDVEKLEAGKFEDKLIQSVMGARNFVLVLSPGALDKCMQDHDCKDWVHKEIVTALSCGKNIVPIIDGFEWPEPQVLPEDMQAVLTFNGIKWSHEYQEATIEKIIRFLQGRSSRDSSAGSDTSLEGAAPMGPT

[18] = target: Mitogen-activated protein kinase 7 (Homo sapiens) (UniProt Q13164); test: ERK5 transactivation activators in reporter cells, primary screen, cell-based, HTS (AID 1508626;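 active means luciferase signal above three times the same-plate solvent-only control wells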;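 further: luciferase driven by Gal4-ERK5 fusion binding five Gal4 sites before minimal TATA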); details: HeLa Gal4-ERK5 transactivation, 18 h, at 5 µM, stronger effect = higher value
Chain of Mitogen-activated protein kinase 7 (Homo sapiens) (Q13164 whole entry, looked up, the tested form may be a part): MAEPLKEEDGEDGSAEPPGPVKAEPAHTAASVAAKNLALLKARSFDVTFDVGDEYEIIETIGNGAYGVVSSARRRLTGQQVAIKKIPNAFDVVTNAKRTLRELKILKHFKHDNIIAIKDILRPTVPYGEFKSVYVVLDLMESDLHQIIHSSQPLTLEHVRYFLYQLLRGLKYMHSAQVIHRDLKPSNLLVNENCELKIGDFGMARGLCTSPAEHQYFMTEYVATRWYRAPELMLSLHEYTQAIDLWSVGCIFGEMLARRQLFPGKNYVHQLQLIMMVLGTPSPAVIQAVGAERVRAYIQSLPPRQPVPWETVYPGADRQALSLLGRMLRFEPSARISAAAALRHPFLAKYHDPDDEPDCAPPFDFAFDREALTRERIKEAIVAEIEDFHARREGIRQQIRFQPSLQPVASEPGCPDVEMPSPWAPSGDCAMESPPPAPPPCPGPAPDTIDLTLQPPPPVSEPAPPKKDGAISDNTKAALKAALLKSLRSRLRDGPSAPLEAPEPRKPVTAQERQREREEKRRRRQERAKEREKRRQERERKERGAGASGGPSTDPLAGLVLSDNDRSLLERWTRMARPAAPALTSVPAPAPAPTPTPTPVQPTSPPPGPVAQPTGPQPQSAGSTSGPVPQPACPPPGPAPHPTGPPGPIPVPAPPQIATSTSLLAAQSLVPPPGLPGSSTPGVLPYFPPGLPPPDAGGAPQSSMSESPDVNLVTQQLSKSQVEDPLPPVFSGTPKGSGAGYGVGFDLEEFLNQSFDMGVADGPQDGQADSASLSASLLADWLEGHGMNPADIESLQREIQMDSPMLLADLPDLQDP

[19] = stronger effect = lower value, cell number ratio, induced over uninduced
[20] = measured here: relative caspase fold change +Dox/-Dox
[21] = measured here: total cells with miR-34 induction, stronger effect = lower value
[22] = measured here: total cells without miR-34 induction
[23] = MELAS cybrid survival, CellTiter-Glo 48 h, stronger effect = higher value
[24] = Rieske KO mouse fibroblast survival, CellTiter-Glo 72 h

## CC(C)NC[C@@H](C(=O)N1CCN(c2ncnc3c2[C@H](C)C[C@H]3O)CC1)c1ccc(Cl)cc1
[1]
  AC50: 11.8 µM (active)
[2]
  AC50: 23.5 µM (active)
[3]
  AC50: 7.43 µM (active)
[4]
  AC50: 4.68 µM (active)
[5]
  AC50: 5.25 µM (active)
[6]
  AC50: 2.64 µM (active)

## CCCCN1CCC(CNC(=O)c2c3n(c4ccccc24)CCCO3)CC1
[1]
  AC50: 6.62 µM (active)
[2]
  outcome: inactive
[3]
  AC50: 16.6 µM (active)

## CC(=O)N1CCN(CCOc2ccc(C3CCN(C4=Nn5c(nnc5C(F)(F)F)CC4)CC3)cc2)CC1
[7]
  outcome: inactive
[8]; [19]
  fold change: 0.859 (inactive)
[8]; [20]
  fold change: 0.882
[8]; [21]
  cell count: 5930
[8]; [22]
  cell count: 6900
[9]; [23]
  z-score: -0.00811 (inactive)
[9]; [24]
  z-score: -0.339

## CNC(=O)c1ccc(-c2cnc3ncc(Cc4ccc5ncccc5c4)n3n2)cc1F
[1]
  outcome: inactive
[2]
  outcome: inactive
[3]
  outcome: inactive
[4]
  outcome: inactive
[5]
  outcome: inactive
[6]
  outcome: inactive
[10]
  outcome: inactive

## CN1C(=O)C[C@H](C(=O)N[C@@H](Cc2cnc[nH]2)C(=O)N2CCC[C@H]2C(N)=O)NC1=O
[1]
  outcome: inactive

## CCc1ccc(/C=C2/SC(=S)NC2=O)cc1
[11]
  inhibition: -3% (inactive)
[12]
  fluorescence ratio (interference): 1 (inactive)
[1]
  outcome: inactive
[2]
  outcome: inactive
[3]
  outcome: inactive
[4]
  outcome: inactive
[5]
  outcome: inactive
[6]
  outcome: inactive
[13]
  outcome: inactive
[10]
  outcome: inactive
[8]; [19]
  fold change: 1 (inactive)
[8]; [20]
  fold change: 1.81
[8]; [21]
  cell count: 8940
[8]; [22]
  cell count: 8930
[14]
  outcome: inactive
[15]
  z-score: -0.65 (inactive)

## CCOC(=O)C1=C[C@@H](OC(CC)CC)[C@H](NC(C)=O)[C@@H](N)C1
[16]
  parasite load remaining: 175% (inactive) and 21.5% (inactive)
  viability: 83.1% and 67.5%
[1]
  outcome: inactive
[2]
  outcome: inactive
[3]
  outcome: inactive
[4]
  outcome: inactive
[5]
  outcome: inactive
[6]
  outcome: inactive
[13]
  outcome: inactive
[10]
  outcome: inactive
[8]; [19]
  fold change: 0.9 (inactive)
[8]; [20]
  fold change: 1.08
[8]; [21]
  cell count: 9340
[8]; [22]
  cell count: 10400
[9]; [23]
  z-score: 0.348 (inactive)
[9]; [24]
  z-score: -0.618
[17]
  remaining NAD: 10 nM (inactive)
[18]
  luciferase signal: 56 AU (inactive)
[15]
  z-score: 0.705 (inactive)

## C[C@@H]1CCO[C@H]2Cn3cc(C(=O)NCc4ccc(F)cc4F)c(=O)c(O)c3C(=O)N12
[1]
  outcome: inactive
[2]
  outcome: inactive

## C[C@@H]1C(=O)O[C@H]2CC34[C@H]5C[C@@H](C(C)(C)C)C36[C@@H](OC(=O)[C@@H]6O)O[C@@]4(C(=O)O5)[C@]21O (stereo partly drawn)
[1]
  outcome: inactive
[2]
  outcome: inactive
[3]
  outcome: inactive
[4]
  outcome: inactive
[5]
  outcome: inactive
[6]
  outcome: inactive
[13]
  outcome: inactive

## CCOC(=O)N1CCN(/[N+]([O-])=N/Oc2ccc([N+](=O)[O-])cc2C#N)CC1
[1]
  outcome: inactive
[2]
  AC50: 1.32 µM (active)

## COc1cc(OC)c2c(=O)[nH]c(-c3cc(C)c(OCCO)c(C)c3)nc2c1
[7]
  outcome: inactive
[10]
  outcome: inactive
[8]; [19]
  fold change: 0.96 (inactive)
[8]; [20]
  fold change: 0.714
[8]; [21]
  cell count: 7650
[8]; [22]
  cell count: 7970
[9]; [23]
  z-score: -0.573 (inactive)
[9]; [24]
  z-score: -1.26
